Test results published in the supplement of paper PMC10849652.
About 7,900 targets were measured; listed, in parts, are those with a hit and a random draw of the rest. About 0.6% of all pairs of compound and target were hits.

Columns and labels:
Experiment in all cases: log2 fold change, soluble protein after heating vs DMSO (PISA); higher = thermal stabilisation; K562 cells, 10 uM, 30 min; active = over 0.2 and 3.5 SD of the protein, either way, in both replicates (recomputed)
erlotinib = compound: C#Cc1cccc(Nc2ncnc3cc(OCCOC)c(OCCOC)cc23)c1 [erlotinib]
Outline: (§1)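 K562 cells at 2×10^6 cells/mL were treated for 30 min with 10 μM compound, and aliquots were heated for 3 min over 48°C-58°C before pooling. Extraction used PBS with 0.5% NP-40 at 4°C, and soluble protein was the supernatant after 21,000xg for 90 min, measured by TMTpro 16plex LC-MS/MS with channel sums equalised. Thermal stability values, relative to control samples and from duplicates, are log2 fold changes.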

[1] = compound: C/C(=N\NC(=O)C1=CC(=CC=C1)S(=O)(=O)N2CCOCC2)/C3=C(C=CC(=C3)Cl)O
Outline: as §1

[2] = compound: C1=CC(=C(C=C1Cl)C2=NC3=NC=CN=C3C(=N2)NC4=CC=NC=C4)F
Outline: as §1

[3] = compound: C1=CC(=CC=C1C2=NC3=C(N2)C=C(C=C3)C(=O)N)OC4=CC=C(C=C4)Cl
Outline: as §1

[4] = compound: C1=CC2=C(C=CC(=C2)/C=C\3/C(=O)NC(=NCC4=CC=CS4)S3)N=C1
Outline: as §1

[5] = compound: C1=CC2=NC=CN=C2C=C1/C=C/3\C(=O)NC(=O)S3
Outline: as §1

[6] = compound: C1=CC=C(C=C1)C2=NC(=C(N2)C3=CC=NC=C3)C4=CC(=C(C=C4)Cl)O
Outline: as §1

[7] = compound: C1=CC=C2C(=C1)C3=NNC4=CC=CC(=C43)C2=O
Outline: as §1

[8] = compound: C1CCN(C1)C(=O)NC2=CC=CC(=C2)NC3=NC=C(C(=N3)NCCC4=CN=CN4)Br
Outline: as §1

[9] = compound: C1CN(CCC1(CC2=CC=C(C=C2)Cl)N)C3=NC=NC4=C3C=CN4
Outline: as §1

IRAK-1-4 Inhibitor I = compound: C1COCCN1CCN2C3=CC=CC=C3N=C2NC(=O)C4=CC(=CC=C4)[N+](=O)[O-] [IRAK-1-4 Inhibitor I]
Outline: as §1

ibrutinib = compound: C=CC(=O)N1CCC[C@@H](n2nc(-c3ccc(Oc4ccccc4)cc3)c3c(N)ncnc32)C1 [ibrutinib]
Outline: as §1

[10] = compound: CC(=O)c1cnc2ccc(-c3cc(Cl)c(O)c(Cl)c3)nc2c1N[C@H]1CC[C@H](CN(C)C)CC1
Outline: as §1

ralimetinib = compound: CC(C)(C)Cn1c(N)nc2ccc(-c3[nH]c(C(C)(C)C)nc3-c3ccc(F)cc3)nc21 [ralimetinib]
Outline: as §1

[11] = compound: CC(C)(O)CC(=O)NCCn1ccc2ncnc(Nc3ccc(Oc4cccc(C(F)(F)F)c4)c(Cl)c3)c21
Outline: as §1

[12] = compound: CC(C)C1=C2N=C(C=C(N2N=C1)NCC3=CC=CC=C3)NCCCCCCN
Outline: as §1

[13] = compound: CC(C)C[C@@H](C=O)NC(=O)[C@H](CC(C)C)NC(=O)[C@H](CC(C)C)NC(=O)OCc1ccccc1
Outline: as §1

pinometostat = compound: CC(C)N(C[C@H]1O[C@@H](n2cnc3c(N)ncnc32)[C@H](O)[C@@H]1O)[C@H]1C[C@@H](CCc2nc3cc(C(C)(C)C)ccc3[nH]2)C1 [pinometostat]
Outline: as §1

[14] = compound: CC1=C(C(CC(=O)N1)C2=CC=C(C=C2)C(F)(F)F)C(=O)NC3=C(C=C4C(=C3)C=NN4)F
Outline: as §1

[15] = compound: CC1=C(C2=C(C=C1)C(=O)C3=CC=CC=C3N2CCCN)C
Outline: as §1

Measured: log2 fold change

NGLY1 (UniProt Q96IV0)
UniProt Q96IV0, sequence (Q96IV0 whole entry, looked up): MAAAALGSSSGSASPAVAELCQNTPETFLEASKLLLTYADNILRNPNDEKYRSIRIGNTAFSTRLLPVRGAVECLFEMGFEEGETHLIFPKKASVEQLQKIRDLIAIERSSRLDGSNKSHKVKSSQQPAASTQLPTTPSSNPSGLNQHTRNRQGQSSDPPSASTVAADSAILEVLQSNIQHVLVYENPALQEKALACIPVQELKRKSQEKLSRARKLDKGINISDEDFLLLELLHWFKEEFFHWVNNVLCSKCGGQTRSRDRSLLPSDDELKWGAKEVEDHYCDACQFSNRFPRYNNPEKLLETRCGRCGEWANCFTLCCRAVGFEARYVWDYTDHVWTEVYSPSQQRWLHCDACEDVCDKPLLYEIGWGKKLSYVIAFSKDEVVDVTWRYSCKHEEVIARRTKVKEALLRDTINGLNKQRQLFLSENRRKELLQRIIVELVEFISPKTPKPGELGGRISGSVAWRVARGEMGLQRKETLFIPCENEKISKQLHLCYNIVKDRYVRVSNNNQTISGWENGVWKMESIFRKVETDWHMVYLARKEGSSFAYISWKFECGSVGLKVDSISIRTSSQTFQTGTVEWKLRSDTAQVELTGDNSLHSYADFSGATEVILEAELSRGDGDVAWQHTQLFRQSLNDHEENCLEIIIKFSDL
inactive: erlotinib 0.035 | [1] -0.06 | [2] -0.036 | [3] -0.014 | [4] 0.17 | [5] 0.023 | [6] -0.001 | [7] 0.045 | [8] -0.023 | [9] -0.024 | IRAK-1-4 Inhibitor I -0.091 | ibrutinib -0.052 | [10] -0.059 | ralimetinib 0.018 | [11] -0.07 | [12] -0.071 | [13] 0.036 | pinometostat 0.088 | [14] 0.04 | [15] 0.123

MINK1 (UniProt Q8N4C8)
UniProt Q8N4C8, sequence (Q8N4C8 whole entry, looked up): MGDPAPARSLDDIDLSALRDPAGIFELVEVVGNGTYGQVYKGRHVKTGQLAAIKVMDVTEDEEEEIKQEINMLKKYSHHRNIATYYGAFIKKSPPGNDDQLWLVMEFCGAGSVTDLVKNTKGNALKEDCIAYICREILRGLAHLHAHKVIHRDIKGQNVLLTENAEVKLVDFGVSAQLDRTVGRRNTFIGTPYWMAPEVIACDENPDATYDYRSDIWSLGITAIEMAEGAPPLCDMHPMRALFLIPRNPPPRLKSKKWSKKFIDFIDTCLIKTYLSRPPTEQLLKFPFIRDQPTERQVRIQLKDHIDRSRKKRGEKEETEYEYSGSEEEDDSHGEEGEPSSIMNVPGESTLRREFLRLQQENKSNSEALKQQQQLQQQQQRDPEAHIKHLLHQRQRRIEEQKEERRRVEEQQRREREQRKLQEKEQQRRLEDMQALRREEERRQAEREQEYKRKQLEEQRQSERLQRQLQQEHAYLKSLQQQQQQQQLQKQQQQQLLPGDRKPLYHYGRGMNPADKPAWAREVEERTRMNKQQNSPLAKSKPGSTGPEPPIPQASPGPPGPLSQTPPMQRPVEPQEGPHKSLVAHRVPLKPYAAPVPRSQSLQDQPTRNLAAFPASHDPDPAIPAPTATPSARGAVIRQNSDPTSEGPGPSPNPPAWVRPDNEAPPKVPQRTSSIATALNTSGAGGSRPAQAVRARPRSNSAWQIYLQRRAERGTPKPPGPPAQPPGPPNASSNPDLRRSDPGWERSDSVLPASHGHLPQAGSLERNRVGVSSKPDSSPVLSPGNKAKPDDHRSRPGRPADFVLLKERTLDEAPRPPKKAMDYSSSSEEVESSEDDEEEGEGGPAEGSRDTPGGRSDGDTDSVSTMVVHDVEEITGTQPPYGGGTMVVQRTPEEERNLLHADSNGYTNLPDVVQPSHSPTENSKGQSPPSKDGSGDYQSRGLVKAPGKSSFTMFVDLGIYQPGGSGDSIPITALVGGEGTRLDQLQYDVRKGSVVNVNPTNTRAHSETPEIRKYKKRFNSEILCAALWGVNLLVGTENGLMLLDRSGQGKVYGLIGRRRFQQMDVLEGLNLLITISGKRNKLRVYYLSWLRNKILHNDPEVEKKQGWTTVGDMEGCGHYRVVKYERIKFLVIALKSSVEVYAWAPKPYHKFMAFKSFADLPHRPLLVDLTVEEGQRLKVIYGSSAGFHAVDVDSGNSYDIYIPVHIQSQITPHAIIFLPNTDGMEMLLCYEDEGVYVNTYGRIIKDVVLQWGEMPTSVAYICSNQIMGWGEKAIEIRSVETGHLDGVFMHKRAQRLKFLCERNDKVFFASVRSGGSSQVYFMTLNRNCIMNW
inactive: erlotinib -0.05 | [1] 0.053 | [2] -0.071 | [3] 0.036 | [4] -0.045 | [5] 0.001 | [6] -0.064 | [7] -0.203 | [8] -0.003 | [9] -0.008 | IRAK-1-4 Inhibitor I -0.018 | ibrutinib 0.038 | ralimetinib -0.081 | [11] 0.053 | [12] 0.021 | [13] 0.044 | pinometostat 0.049 | [14] -0.017 | [15] 0.061
active: [10] -0.715

MRPS25 (UniProt P82663)
inactive: erlotinib -0.069 | [1] -0.023 | [2] -0.022 | [3] 0.084 | [4] -0.048 | [5] 0 | [6] 0.083 | [7] 0.061 | [8] -0.036 | [9] -0.068 | IRAK-1-4 Inhibitor I -0.059 | ibrutinib 0.12 | [10] -0.021 | ralimetinib -0.007 | [11] 0.074 | [12] -0.071 | [13] 0.017 | pinometostat -0.018 | [14] -0.106 | [15] -0.091

NEK3 (UniProt P51956)
inactive: erlotinib 0.003 | [1] -0.011 | [2] 0.096 | [3] 0.06 | [4] -0.063 | [6] 0.039 | [7] -0.05 | [8] -0.141 | [9] 0.103 | IRAK-1-4 Inhibitor I 0.104 | [10] -0.184 | ralimetinib -0.168 | [11] -0.015 | [12] 0.127 | [13] 0.098 | pinometostat -0.015 | [14] -0.028 | [15] 0.018

MKRN2 (UniProt Q9H000)
UniProt Q9H000, sequence (Q9H000 whole entry, looked up): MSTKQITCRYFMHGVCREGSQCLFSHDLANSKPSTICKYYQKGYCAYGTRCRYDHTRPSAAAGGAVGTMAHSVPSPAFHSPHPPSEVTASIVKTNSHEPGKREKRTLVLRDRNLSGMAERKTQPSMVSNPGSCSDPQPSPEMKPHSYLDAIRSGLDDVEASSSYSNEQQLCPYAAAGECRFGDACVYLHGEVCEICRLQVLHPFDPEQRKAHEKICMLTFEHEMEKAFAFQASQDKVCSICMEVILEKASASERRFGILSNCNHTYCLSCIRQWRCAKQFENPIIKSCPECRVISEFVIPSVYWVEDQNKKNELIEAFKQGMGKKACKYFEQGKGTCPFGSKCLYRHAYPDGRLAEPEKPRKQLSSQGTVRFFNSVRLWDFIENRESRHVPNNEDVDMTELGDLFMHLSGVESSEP
inactive: erlotinib -0.038 | [1] 0.057 | [2] -0.16 | [3] 0.013 | [4] -0.058 | [5] 0.002 | [6] -0.011 | [7] -0.052 | [8] -0.085 | [9] 0.061 | IRAK-1-4 Inhibitor I -0.063 | ibrutinib 0.026 | [10] -0.137 | ralimetinib 0.034 | [11] 0.017 | [12] 0.032 | [13] 0.089 | pinometostat 0.094 | [14] -0.017 | [15] -0.064

MORC2 (UniProt Q9Y6X9)
inactive: erlotinib 0.105 | [1] 0.033 | [2] -0.027 | [3] 0.051 | [4] 0.148 | [5] -0.097 | [7] 0.421 | IRAK-1-4 Inhibitor I -0.292 | ibrutinib 0.042 | [10] -0.201 | [11] -0.074 | [12] -0.084 | pinometostat 0.038

MSL1 (UniProt Q68DK7)
UniProt Q68DK7, sequence (Q68DK7 whole entry, looked up): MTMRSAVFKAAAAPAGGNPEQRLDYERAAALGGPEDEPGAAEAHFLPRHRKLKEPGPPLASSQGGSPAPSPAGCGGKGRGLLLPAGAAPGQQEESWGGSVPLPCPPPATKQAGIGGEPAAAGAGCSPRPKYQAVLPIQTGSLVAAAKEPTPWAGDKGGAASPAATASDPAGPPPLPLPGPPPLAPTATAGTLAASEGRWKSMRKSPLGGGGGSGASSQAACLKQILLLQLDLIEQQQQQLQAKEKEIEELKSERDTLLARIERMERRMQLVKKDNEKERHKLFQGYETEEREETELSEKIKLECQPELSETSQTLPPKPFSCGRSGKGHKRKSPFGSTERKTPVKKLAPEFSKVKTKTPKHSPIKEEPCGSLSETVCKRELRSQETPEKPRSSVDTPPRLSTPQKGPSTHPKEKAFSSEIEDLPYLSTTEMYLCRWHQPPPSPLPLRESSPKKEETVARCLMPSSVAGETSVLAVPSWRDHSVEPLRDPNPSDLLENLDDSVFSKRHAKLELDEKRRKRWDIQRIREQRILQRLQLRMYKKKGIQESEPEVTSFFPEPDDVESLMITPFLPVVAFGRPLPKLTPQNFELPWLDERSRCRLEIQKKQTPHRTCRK
inactive: erlotinib 0.185 | [2] 0.106 | [3] -0.193 | [4] 0.069 | [5] -0.033 | [6] 0.066 | [7] -0.026 | IRAK-1-4 Inhibitor I 0.007 | ibrutinib 0.01 | [10] -0.039 | ralimetinib 0.184 | [11] -0.086 | [12] 0.071 | [13] -0.005 | pinometostat -0.1 | [14] -0.022
active: [1] -0.603

NA isoform 3 (UniProt Q4G0T1)
inactive: erlotinib 0.019 | [1] 0 | [3] 0.01 | [4] 0.11 | [5] -0.035 | [6] 0.014 | [7] 0.047 | [8] 0.058 | [9] 0.071 | IRAK-1-4 Inhibitor I 0.007 | ibrutinib -0.1 | [10] -0.146 | ralimetinib -0.118 | [12] -0.022 | [13] 0.155 | pinometostat -0.043 | [14] 0.079 | [15] -0.109

NCOR1 (UniProt O75376)
inactive: erlotinib -0.057 | [1] 0.021 | [2] -0.034 | [3] 0.041 | [4] 0.08 | [5] 0.026 | [6] 0.044 | [7] -0.21 | [8] -0.055 | [9] -0.051 | IRAK-1-4 Inhibitor I 0.052 | ibrutinib 0.078 | ralimetinib 0.01 | [11] 0.011 | [12] 0.055 | [13] 0.022 | pinometostat 0.05 | [14] -0.084 | [15] 0.093
active: [10] -0.46

NMNAT1 (UniProt Q9HAN9)
inactive: erlotinib 0.033 | [1] -0.145 | [2] -0.302 | [3] -0.111 | [4] -0.032 | [5] 0.03 | [6] -0.102 | [7] -0.008 | [8] 0.157 | [9] -0.046 | IRAK-1-4 Inhibitor I -0.007 | ibrutinib 0.073 | [10] 0.05 | ralimetinib 0.18 | [11] 0.13 | [12] 0.093 | [13] 0.168 | pinometostat 0.429 | [14] 0.051
active: [15] -0.674

MLST8 (UniProt Q9BVC4)
UniProt Q9BVC4, sequence (Q9BVC4 whole entry, looked up): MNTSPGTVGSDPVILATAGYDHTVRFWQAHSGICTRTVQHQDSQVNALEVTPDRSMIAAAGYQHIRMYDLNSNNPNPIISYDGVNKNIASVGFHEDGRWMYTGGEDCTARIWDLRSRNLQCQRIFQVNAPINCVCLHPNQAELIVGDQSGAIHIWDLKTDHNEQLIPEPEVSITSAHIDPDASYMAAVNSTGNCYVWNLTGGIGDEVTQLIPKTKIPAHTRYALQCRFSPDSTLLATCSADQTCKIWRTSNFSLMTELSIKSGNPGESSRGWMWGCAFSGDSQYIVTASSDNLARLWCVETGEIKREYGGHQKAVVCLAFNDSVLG
inactive: erlotinib -0.021 | [1] 0.049 | [2] -0.004 | [3] 0.102 | [4] 0.116 | [5] -0.026 | [7] -0.111 | [8] -0.035 | [9] -0.105 | IRAK-1-4 Inhibitor I 0.002 | ibrutinib -0.048 | [10] 0.099 | [11] -0.049 | [12] -0.136 | pinometostat -0.093 | [14] 0.02 | [15] 0.037

NELFCD (UniProt Q8IXH7)
inactive: erlotinib 0.096 | [1] 0.034 | [2] 0.121 | [3] -0.154 | [4] 0.056 | [5] 0.031 | [7] 0.06 | IRAK-1-4 Inhibitor I -0.038 | ibrutinib -0.18 | [10] -0.04 | [11] -0.394 | [12] 0.101 | pinometostat 0.017 | [14] -0.036

MRPS27 isoform 2 (UniProt Q92552)
inactive: erlotinib -0.044 | [1] -0.058 | [2] 0.018 | [3] 0.061 | [4] 0.056 | [5] 0.024 | [6] 0.074 | [7] 0.086 | [8] -0.048 | [9] -0.106 | IRAK-1-4 Inhibitor I -0.116 | ibrutinib 0.019 | [10] -0.002 | ralimetinib 0.069 | [11] -0.104 | [12] -0.161 | [13] -0.011 | pinometostat -0.022 | [14] -0.021 | [15] -0.06

MRPS18B (UniProt Q9Y676)
inactive: erlotinib 0.026 | [1] 0.101 | [2] -0.051 | [3] 0.124 | [4] 0.03 | [5] 0.034 | [6] 0.027 | [7] 0.119 | [8] 0.079 | [9] -0.119 | IRAK-1-4 Inhibitor I -0.026 | ibrutinib 0.103 | [10] -0.096 | ralimetinib -0.022 | [11] -0.025 | [12] -0.043 | [13] 0.137 | pinometostat -0.005 | [14] 0.056 | [15] -0.068

NECTIN2 isoform 2 (UniProt Q92692)
UniProt Q92692, sequence (Q92692 whole entry, looked up): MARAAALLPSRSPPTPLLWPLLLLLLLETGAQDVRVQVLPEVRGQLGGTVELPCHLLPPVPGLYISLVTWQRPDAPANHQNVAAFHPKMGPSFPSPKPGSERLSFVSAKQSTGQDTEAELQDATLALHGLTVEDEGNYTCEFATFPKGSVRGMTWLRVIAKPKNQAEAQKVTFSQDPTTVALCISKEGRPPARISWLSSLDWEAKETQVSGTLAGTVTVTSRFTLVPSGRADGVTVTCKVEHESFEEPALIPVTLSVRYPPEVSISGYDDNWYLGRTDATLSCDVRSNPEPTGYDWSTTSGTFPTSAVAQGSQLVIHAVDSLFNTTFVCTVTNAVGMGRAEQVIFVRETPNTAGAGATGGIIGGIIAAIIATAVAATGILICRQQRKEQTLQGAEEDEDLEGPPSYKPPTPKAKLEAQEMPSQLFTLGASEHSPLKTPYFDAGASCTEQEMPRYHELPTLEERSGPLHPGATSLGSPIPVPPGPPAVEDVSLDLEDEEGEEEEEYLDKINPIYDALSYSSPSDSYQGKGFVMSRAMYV
inactive: erlotinib -0.151 | [1] 0.006 | [2] -0.386 | [3] 0.117 | [4] 0.168 | [5] -0.345 | [6] -0.029 | [7] -0.034 | IRAK-1-4 Inhibitor I -0.018 | ibrutinib 0.047 | [10] 0.03 | ralimetinib 0.081 | [11] 0.1 | [12] 0.059 | [13] 0.008 | pinometostat -0.008 | [14] 0

NUCKS1 (UniProt Q9H1E3)
active: [15] -0.454
inactive: erlotinib 0.045 | [1] -0.098 | [2] -0.002 | [3] -0.029 | [4] -0.052 | [5] 0 | [6] -0.089 | [7] 0.033 | [8] 0.067 | [9] -0.002 | IRAK-1-4 Inhibitor I 0.094 | ibrutinib -0.018 | [10] 0.208 | ralimetinib -0.054 | [11] 0.018 | [12] 0.138 | [13] -0.029 | pinometostat -0.061 | [14] 0.021

MYO19 (UniProt Q96H55)
UniProt Q96H55, sequence (Q96H55 whole entry, looked up): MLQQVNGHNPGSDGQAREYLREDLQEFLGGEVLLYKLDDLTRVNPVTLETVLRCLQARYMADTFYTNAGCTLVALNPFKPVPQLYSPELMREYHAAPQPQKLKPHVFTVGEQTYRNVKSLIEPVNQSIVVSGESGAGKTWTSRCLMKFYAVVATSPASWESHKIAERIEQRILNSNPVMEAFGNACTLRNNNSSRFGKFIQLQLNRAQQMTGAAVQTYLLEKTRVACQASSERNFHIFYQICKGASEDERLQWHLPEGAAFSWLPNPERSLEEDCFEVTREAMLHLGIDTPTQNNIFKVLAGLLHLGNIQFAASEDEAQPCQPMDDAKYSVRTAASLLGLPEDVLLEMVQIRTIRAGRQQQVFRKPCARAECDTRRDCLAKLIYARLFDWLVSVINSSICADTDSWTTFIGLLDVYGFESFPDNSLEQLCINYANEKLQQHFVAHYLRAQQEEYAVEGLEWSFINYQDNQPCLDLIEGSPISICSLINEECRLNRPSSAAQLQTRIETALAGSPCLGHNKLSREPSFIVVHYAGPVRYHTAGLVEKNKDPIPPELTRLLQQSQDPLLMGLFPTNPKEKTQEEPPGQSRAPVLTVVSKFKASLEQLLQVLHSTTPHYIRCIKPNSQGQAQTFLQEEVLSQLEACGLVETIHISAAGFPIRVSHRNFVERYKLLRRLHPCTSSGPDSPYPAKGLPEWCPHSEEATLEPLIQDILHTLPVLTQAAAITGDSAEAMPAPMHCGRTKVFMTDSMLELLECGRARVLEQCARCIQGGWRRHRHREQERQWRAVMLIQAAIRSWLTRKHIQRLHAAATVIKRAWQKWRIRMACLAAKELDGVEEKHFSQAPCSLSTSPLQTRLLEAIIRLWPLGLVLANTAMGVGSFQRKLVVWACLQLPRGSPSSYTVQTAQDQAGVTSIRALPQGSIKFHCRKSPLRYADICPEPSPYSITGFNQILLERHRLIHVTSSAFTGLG
inactive: erlotinib 0.032 | [1] -0.047 | [2] -0.103 | [3] -0.114 | [4] 0.011 | [5] 0.093 | [6] 0.027 | [7] 0.07 | IRAK-1-4 Inhibitor I 0.014 | ibrutinib -0.11 | [10] 0.168 | ralimetinib 0.115 | [11] 0.079 | [12] -0.06 | [13] 0.176 | pinometostat 0.014 | [14] -0.198
